Our source for the inhibition values is PubChem BioAssay AID435006 (Sanford-Burnham Center for Chemical Genomics, 2010).

The whole screen tested about 1,300 compounds, of which about 1,100 (85%) were called active. So high a share suggests a set chosen from earlier hits. These entries were drawn from the full list. Values without a mark were called inactive. Rule as the data show it: active = inhibition above about 48%; inactive = the rest.

The experiment can be described thus: yeast-expressed human NALP3 blockade – luminescence, single concentration, confirmation (AID 435006). Particulars: yeast expressing human NALP3, luminescence; at 10 µM; stronger effect = higher value.
Broadly, the inhibition is the drop in the measured response relative to a control, in per cent. As for `Cc1ccc(OCc2nc3ccccc3n2C)cc1`, the inhibition is 78.3% (active). The result for `O=C(Nc1ccccc1Cl)/C(Cl)=C(\Cl)S(=O)c1ccccc1` (centres undefined) reads 64.3% (active); that for `O=C(CC(O)(C(F)(F)F)C(F)(F)F)Nc1ccc(Cl)c(Cl)c1`, 97.9% (active). Take `O=[N+]([O-])c1cccc(/C=N/Nc2ncc(Br)cn2)c1`: the inhibition is 72.2% (active). As to `CCOC(=O)c1c(C)[nH]c(C(=O)COc2ccc3c(c2)OCO3)c1C`, the inhibition was 47%. Regarding `CC1(C)CCSC(/C=C/c2ccccc2)=N1`, the inhibition is 87.4% (active). In the case of `CCc1noc(C)c1C(=O)Nc1nc2ccc(OC)cc2s1`, the inhibition was 78.5% (active).

Regarding `COc1ccccc1C(=O)Nc1ccc(NC(=O)c2ccco2)c(C)c1`, the inhibition was 60.8% (active). For `Cc1cc(C)c(/C=C2\C(=O)Nc3ccccc32)[nH]1`, the inhibition is 51.8% (active). With `COc1cccc(/C=N/Nc2cc(C)nc(-c3ccccc3O)n2)c1O`, the inhibition is 25.5%.

`CC(C)C(=O)Nc1ccc2c(c1)oc1ccccc12`: the inhibition was 2.95%. `Cc1cc(C(=O)COc2ccc(Br)cc2F)c(C)n1C1CC1`: the inhibition is 54.5% (active). As for `O=C(Oc1c(-c2ccco2)oc2ccccc2c1=O)c1cccnc1`, the inhibition is 78.3% (active). For the compound `Oc1ccc(Br)cc1/C=N/Nc1ccccn1`, the inhibition is 66.3% (active).

Turning to `O=C(CSc1ncnc2c1oc1ccccc12)NC1CCCC1`, the inhibition was 67.6% (active).

As to `CC(C)Sc1ncnc2c1cnn2-c1ccccc1`, the inhibition is 48.7% (active). As to `CC(=NCc1ccc2c(c1)OCO2)C1=C(O)c2ccccc2C1=O`, the inhibition was 67.5% (active). On to `Cc1csc(NC(=S)Nc2cccc(Cl)c2)n1`, for which the inhibition was -12%. For `O=C(Nc1ccc2oc(-c3ccccc3F)nc2c1)c1ccco1`, the inhibition is 82.2% (active). For the compound `Cc1cccc(NC(=S)NC(=O)c2ccc(Br)o2)c1`, the inhibition was 63.5% (active). Regarding `O=C(CCCN1C(=O)/C(=C\c2ccco2)SC1=S)Nc1cccc2ccccc12`, the inhibition is 52.9% (active). Regarding `N#Cc1nc(COc2ccc(Cl)cc2)oc1N1CCCC1`, the inhibition is 30.3%. On to `O=C(CSc1ccc(-c2ccc(-n3cccn3)cc2)nn1)Nc1ccc([N+](=O)[O-])cc1`, for which the inhibition was 41%. `CCN(CC)c1ccc(/C=N/Nc2nc(C)cc(C)n2)c(O)c1`: the inhibition is 40.4%. The result for `CCSc1nc2sc3c(c2c(=O)n1-c1ccc(C)cc1)CCN(C)C3` reads 69.4% (active). For `CCCN(CC1CC1)C(=S)NC(=O)c1ccccc1Br`, the inhibition is 47.1% (active). On to `O=C(Nc1ccccc1)c1cc2ccccc2[nH]1`, for which the inhibition was 73.6% (active). Consider `O=C(Nc1ccc(Oc2ccccc2)cc1)c1ccco1`, for which the inhibition was 44.5%. Take `CCCNc1ncnc2sc(C)c(C)c12`: the inhibition was 60.5% (active). As to `Cc1c(C(=O)N2CCCc3ccccc32)oc2ccccc12`, the inhibition is 47.6%. Turning to `Cc1ccc(O)c(NC(=O)c2cc(-c3ccco3)on2)c1`, the inhibition was 76% (active).

Take `Fc1ccccc1-c1cc2cc3c(cc2cn1)OCO3`: the inhibition is 51.1% (active).

Turning to `C[C@@H]1C[C@@H]2O[C@H]2/C=C\C=C\C(=O)Cc2c(Cl)c(O)cc(O)c2C(=O)O1`, the inhibition was 72.4% (active).

For the compound `O=C(NCc1ccc2c(c1)OCO2)c1c(O)nc2sccn2c1=O`, the inhibition is 75.2% (active). As for `Cc1ccc(OCc2nc(C#N)c(N3CCCC3)o2)cc1`, the inhibition is 48.9% (active). Under `COc1cc(N2C(=O)CSC2=S)cc(OC)c1OC` stands 58.7% (active); under `Nc1c(-c2cccc(Cl)c2)cnn1-c1cccc([N+](=O)[O-])c1`, 61.2% (active).

With `Cc1ccc2cccc(S(=O)(=O)N3CCN(c4ccccc4F)CC3)c2n1`, the inhibition is 65.9% (active).

For the compound `Cn1c(=O)c(C(=O)Nc2ncccn2)c(O)c2ccccc21`, the inhibition is 60.5% (active). Turning to `Cc1ccc(-c2nn(C(C)(C)C)c3ncnc(N)c23)cc1`, the inhibition is 86.7% (active). With `O=C1C=C(c2ccc(Cl)cc2)C(=O)N1Nc1ccccc1`, the inhibition is 55% (active). For `COc1ccc(OCc2nnc3n2N=C(c2ccccc2)C(CC(=O)O)S3)cc1` (centres undefined), the inhibition was 16.8%. Consider `N#Cc1nc(Cc2ccccc2)oc1NCCc1ccccc1`, for which the inhibition is 48.6% (active). Consider `Oc1c(Cl)cc(Cl)c(Cl)c1Cc1c(O)c(Cl)cc(Cl)c1Cl`, for which the inhibition was 99% (active). On to `O=C1CSC(=S)N1c1ccc(O)cc1`, for which the inhibition is 83.8% (active). With `CC(=O)[C@@]12O[C@@H]1C[C@H]1[C@@H]3CC[C@H]4C[C@@H](O)CC[C@]4(C)[C@H]3CC[C@@]12C`, the inhibition is 71.5% (active).

As for `O=[N+]([O-])c1c(NCCO)cc(Sc2nc3ccccc3s2)c2nonc12`, the inhibition was 62.6% (active).

On to `O=C(COc1ccccc1F)Nc1nc(-c2ccccn2)cs1`, for which the inhibition was 55.5% (active).

In the case of `CCc1cc(C(=O)Nc2nnc(C3CC3)s2)sc1C`, the inhibition is 60.8% (active). `CCCCCCC12CCC(C(=O)O)(CC1)CC2`: the inhibition was 66.8% (active). `CCCc1nc2c(c(=O)c3ccccc3n2C)c(=O)n1C1CCCCCC1`: the inhibition is 30.2%. On to `COCCCNC(=O)/C=C/c1ccc(OCc2c(F)cccc2Cl)cc1`, for which the inhibition is 27.1%. Turning to `Cn1c(=NC(=O)c2ccco2)sc2cccc(F)c21`, the inhibition is 60.5% (active). Take `Cc1ccnc(Nc2nc3ccccc3s2)n1`: the inhibition was 73% (active). Take `CC1CC2=C(CC1/C=N/NC(N)=S)C(C)(C)CCC2` (centres undefined): the inhibition was -1.3%. In the case of `Cc1cc(C)nc(NC(=O)Nc2ccccc2C(F)(F)F)n1`, the inhibition is 68.8% (active). For `CN(C)c1ccnc2sc(C(=O)c3ccccc3)c(N)c12`, the inhibition is 68% (active). With `COc1ccccc1OCc1nc2ccccc2s1`, the inhibition was 47.1% (active). With `CC(C)n1c(COc2ccccc2)nc2ccccc21`, the inhibition was 70% (active). `CN=C1C=C/C(=N/N=c2\ccn(O)cc2C)C=C1C`: the inhibition was 57.2% (active). Regarding `O=[N+]([O-])/C=C/c1ccc2c(ccn2Cc2ccccc2)c1`, the inhibition is 78.7% (active).

For `CC(C)C(=O)N1CCN(CCN=CC2=C(O)CC(c3ccco3)CC2=O)CC1` (centres undefined), the inhibition is 74.3% (active).

Consider `CC(C)(c1ccccc1)c1ccc(OCCN)cc1`, for which the inhibition is 71.8% (active). In the case of `Cc1ccc(CSc2nsc(C)c2C#N)cc1`, the inhibition is 56.3% (active).
